Our source for the growth inhibition, inhibition and outcome values is PubChem BioAssay.

Values without a mark were called inactive. For part of these data: Measured potencies and affinities stand elsewhere. The source made the active and inactive calls. Unless noted, how the calls were made is not given here.

The inhibition is the change of the read-out against control, counted positive when it falls.

Experiment [1] is described as follows: antimalarial activity against Dd2 strain (AID 2302;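 active means growth inhibition above 50% at the single 2 µM test dose, taken to imply half-maximal potency below 2 µM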;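 further: 0% = DMSO untreated growth and 100% = chloroquine plus artemisinin killed control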). The following applies: P. falciparum Dd2 in RBCs, LDH growth readout, 72 h; at 2 µM; active compounds read high.
Experiment [2] can be described thus: human hepatoma cell viability loss – ATP luminescence, cytotoxicity control for P. falciparum antimalarial project, primary screen (AID 2303;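 active means inhibition above 50%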;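 further: 0% = DMSO wells and 100% = digitonin-killed cells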). To be noted: HepG2 viability, 24-48 h, at 10 µM, active compounds read high.
Experiment [3] deals with L-lactate dehydrogenase (Plasmodium falciparum (isolate CDC / Honduras)) (UniProt Q27743). Description: PfLDH activity inhibition – cell lysate, 3D7 strain, counter-screen for P. falciparum growth inhibition project (AID 2304).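 Further: 0% = vehicle and 100% = reference inhibitor.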 To be noted: P. falciparum 3D7 crude extract, LDH APAD/NBT absorbance; at 2 µM; active compounds read high. (Counterscreens check selectivity or assay interference.)

Experiment [4] can be described thus: inhibition of 3D7 malaria parasite growth – strain 3D7 (AID 2306).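 Further: 0% = DMSO wells and 100% = chloroquine plus artemisinin control wells.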 The following applies: P. falciparum 3D7 erythrocytic growth, LDH absorbance, 72 h; at 2 µM; active compounds read high.
Experiment [5] concerns the target Calcium-dependent protein kinase 1 (Plasmodium falciparum (isolate 3D7)) (UniProt P62344). Description: PfCDPK1 kinase inhibitors, biochemical, TCAMS library (AID 1159585; cut-off not given, nearly all actives have IC50 up to about 0.98 µM;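 further: inhibitors leave more ATP so luminescence rises with inhibition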). The following applies: recombinant PfCDPK1, Kinase-Glo ATP depletion luminescence. On the technique in general: In Kinase-Glo more light means more ATP remaining.
Experiment [6] has as its target Plasmodium falciparum protein kinase 6 (PK6, PF3D7_1337100) (UniProt Q8IDW1). Description: PfPK6 kinase inhibitors, biochemical, TCAMS library (AID 1159586). The following applies: recombinant PfPK6, Kinase-Glo ATP depletion luminescence.
The target of experiment [7] is Protein kinase 7 (PK7), Plasmodium falciparum 3D7 (PF3D7_0213400) (UniProt Q7YTF7). Briefly: inhibition of Plasmodium PK7 catalytic activity – biochemical, TCAMS antimalarial set, Kinase-Glo luminescence (AID 1159587). The following applies: recombinant PfPK7, Kinase-Glo ATP depletion luminescence.
Experiment [8] addresses Calcium-dependent protein kinase 4 (Plasmodium falciparum (isolate 3D7)) (UniProt Q8IBS5). Briefly: PfCDPK4 kinase inhibitors, biochemical, TCAMS library (AID 1159588; cut-off not given, nearly all actives have IC50 up to about 0.91 µM). The following applies: recombinant PfCDPK4, Kinase-Glo ATP depletion luminescence.

L-lactate dehydrogenase (Plasmodium falciparum (isolate CDC / Honduras)), sequence (Q27743 whole entry, looked up): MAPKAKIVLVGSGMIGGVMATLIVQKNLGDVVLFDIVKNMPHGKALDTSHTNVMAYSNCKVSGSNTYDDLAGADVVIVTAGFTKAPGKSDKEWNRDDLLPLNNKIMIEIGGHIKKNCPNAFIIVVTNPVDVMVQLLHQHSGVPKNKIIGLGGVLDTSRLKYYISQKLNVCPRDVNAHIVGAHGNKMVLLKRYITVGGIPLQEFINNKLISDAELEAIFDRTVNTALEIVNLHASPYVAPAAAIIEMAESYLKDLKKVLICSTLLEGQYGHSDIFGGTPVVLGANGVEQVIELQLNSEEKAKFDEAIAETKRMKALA
Calcium-dependent protein kinase 1 (Plasmodium falciparum (isolate 3D7)), sequence (P62344 whole entry, looked up): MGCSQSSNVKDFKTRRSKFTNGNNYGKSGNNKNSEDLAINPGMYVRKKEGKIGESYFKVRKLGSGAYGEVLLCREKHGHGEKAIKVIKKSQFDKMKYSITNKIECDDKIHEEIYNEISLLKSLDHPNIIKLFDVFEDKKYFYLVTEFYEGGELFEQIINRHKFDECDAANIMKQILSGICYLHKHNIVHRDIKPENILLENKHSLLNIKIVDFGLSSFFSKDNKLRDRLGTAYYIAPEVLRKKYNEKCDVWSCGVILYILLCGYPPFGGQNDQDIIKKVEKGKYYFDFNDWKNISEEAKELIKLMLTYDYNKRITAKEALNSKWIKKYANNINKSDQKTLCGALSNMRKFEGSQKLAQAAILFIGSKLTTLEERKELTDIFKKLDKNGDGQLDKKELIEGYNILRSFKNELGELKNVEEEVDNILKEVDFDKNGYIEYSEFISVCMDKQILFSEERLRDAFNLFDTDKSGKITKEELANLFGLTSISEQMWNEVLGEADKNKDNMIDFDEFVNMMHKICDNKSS
Calcium-dependent protein kinase 4 (Plasmodium falciparum (isolate 3D7)), sequence (Q8IBS5 whole entry, looked up): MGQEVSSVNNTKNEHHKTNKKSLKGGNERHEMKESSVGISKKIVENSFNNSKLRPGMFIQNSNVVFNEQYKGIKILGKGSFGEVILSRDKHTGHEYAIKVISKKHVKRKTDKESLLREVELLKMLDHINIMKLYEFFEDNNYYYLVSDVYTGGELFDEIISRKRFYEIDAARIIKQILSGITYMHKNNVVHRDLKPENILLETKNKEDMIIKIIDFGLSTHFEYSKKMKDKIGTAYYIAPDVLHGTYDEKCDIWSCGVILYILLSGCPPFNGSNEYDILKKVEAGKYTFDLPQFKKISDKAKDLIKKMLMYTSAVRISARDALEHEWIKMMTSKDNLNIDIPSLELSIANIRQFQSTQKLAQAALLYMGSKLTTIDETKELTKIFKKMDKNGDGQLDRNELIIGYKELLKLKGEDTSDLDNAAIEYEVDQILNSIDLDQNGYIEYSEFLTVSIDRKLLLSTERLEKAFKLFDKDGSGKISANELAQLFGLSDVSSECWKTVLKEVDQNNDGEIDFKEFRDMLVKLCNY
Protein kinase 7 (PK7), Plasmodium falciparum 3D7 (PF3D7_0213400), sequence (Q7YTF7 1-343): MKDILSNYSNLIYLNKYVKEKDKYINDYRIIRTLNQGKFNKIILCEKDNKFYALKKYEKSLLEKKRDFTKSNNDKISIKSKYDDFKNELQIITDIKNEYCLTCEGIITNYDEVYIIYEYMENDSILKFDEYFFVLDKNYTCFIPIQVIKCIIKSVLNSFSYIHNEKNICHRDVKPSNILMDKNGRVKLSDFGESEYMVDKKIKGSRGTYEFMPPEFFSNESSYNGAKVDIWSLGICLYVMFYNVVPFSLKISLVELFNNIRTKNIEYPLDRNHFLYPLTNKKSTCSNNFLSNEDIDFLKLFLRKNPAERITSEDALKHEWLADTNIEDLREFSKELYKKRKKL
Plasmodium falciparum protein kinase 6 (PK6, PF3D7_1337100), sequence (Q8IDW1 1-305): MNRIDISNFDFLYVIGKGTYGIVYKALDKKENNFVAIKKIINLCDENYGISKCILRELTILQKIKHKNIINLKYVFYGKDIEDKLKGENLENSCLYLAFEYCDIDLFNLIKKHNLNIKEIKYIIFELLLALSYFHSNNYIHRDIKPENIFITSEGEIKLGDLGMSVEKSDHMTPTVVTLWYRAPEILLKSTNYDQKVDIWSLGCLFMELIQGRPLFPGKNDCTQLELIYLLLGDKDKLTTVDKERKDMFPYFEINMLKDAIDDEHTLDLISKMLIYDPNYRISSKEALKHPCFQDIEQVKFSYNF

Consider `CCOC(=O)c1cnc2c(OC)cc(OC)c(Cl)c2c1Nc1ccccc1`, for which the growth inhibition in experiment [1] was 100% (active); in experiment [4], 99% (active). In addition, the inhibition in experiment [2] was 13%; in experiment [3], -3%. Besides, the result in experiment [5], in experiment [6], in experiment [7] and in experiment [8] was inactive.
`Nc1nc2c(ncn2OC[C@H]2COP(=O)(O)CO2)c(=O)[nH]1`: the growth inhibition in experiment [1] is 32%; in experiment [4], 92% (active). The inhibition in experiment [2] is 1%; in experiment [3] it was -2%. For the same molecule, the result in experiment [5], in experiment [6], in experiment [7] and in experiment [8] was inactive.
On to `CN(C)CCCNCc1cn(S(=O)(=O)c2ccccc2Cl)c2ccccc12`, for which the growth inhibition in experiment [1] was 71% (active); in experiment [4], 92% (active). Moreover, the results for the inhibition in experiment [2] and in experiment [3] were 20% and -6%, respectively. For the same molecule, the result in experiment [5], in experiment [6], in experiment [7] and in experiment [8] was inactive.
Regarding `CCCCCCCNCc1c(O)ccc2c(CNCCCCCCC)c(O)ccc12`, the growth inhibition is 99% (active) in experiment [1] and 100% (active) in experiment [4]. The results for the inhibition in experiment [2] and in experiment [3] were 29% and -3%, respectively. In addition, the outcome in experiment [5], in experiment [6], in experiment [7] and in experiment [8] was inactive.
In the case of `CCNc1cc(-c2cccc(OC)c2)nc(Nc2ccc(F)cc2)n1`, the growth inhibition is 23% in experiment [1] and 87% (active) in experiment [4]. Further, the inhibition in experiment [2] is 11%; in experiment [3] it was 3%. Moreover, the result in experiment [5], in experiment [6], in experiment [7] and in experiment [8] was inactive.
Turning to `O=C1CSc2ccc(CNC3CCN(CCc4c(Cl)cnc5ccc(Cl)cc45)CC3)nc2N1`, the growth inhibition was 92% (active) in experiment [1] and 101% (active) in experiment [4]. Also, the inhibition is 25% in experiment [2] and 2% in experiment [3]. Also, the outcome in experiment [5], in experiment [6], in experiment [7] and in experiment [8] was inactive.
For the molecule `O=C(NC1CC1)c1ccc(N2CCC(Oc3ccc(F)cc3)CC2)nc1`, the results for the growth inhibition in experiment [1] and in experiment [4] were 79% (active) and 89% (active), respectively. In addition, the inhibition in experiment [2] is -2%; in experiment [3], -1%. Further, the outcome in experiment [5], in experiment [6], in experiment [7] and in experiment [8] was inactive.
Take `CCC(=O)Nc1nnc(Cc2ccc(OC)c(OC)c2)s1`: the growth inhibition is 1% in experiment [1] and 93% (active) in experiment [4]. Also, the inhibition is -4% in experiment [2] and -2% in experiment [3]. Also, the outcome in experiment [5], in experiment [6], in experiment [7] and in experiment [8] was inactive.
Consider `Cc1cc(C)c2nc(N3CCC(C(=O)NCCCN4CCC(N5CCCCC5)CC4)CC3)sc2c1`, for which the figures for the growth inhibition in experiment [1] and in experiment [4] were 34% and 99% (active), respectively. Also, the inhibition was 99% (active) in experiment [2] and -5% in experiment [3]. For the same molecule, the result in experiment [5], in experiment [6], in experiment [7] and in experiment [8] was inactive.
Take `O=C(NC1CCN(c2ccnc(Nc3ccc(F)cc3)n2)C1)c1cc2ccccc2s1` (stereo not drawn): the growth inhibition in experiment [1] was 80% (active); in experiment [4], 99% (active). The values for the inhibition in experiment [2] and in experiment [3] were 6% and -8%, respectively. In addition, the outcome in experiment [5], in experiment [6], in experiment [7] and in experiment [8] was inactive.
Take `Cc1ccccc1C1CCN(C2CCC(NC(=O)c3ccc(-c4ccccn4)s3)CC2)CC1` (stereo not drawn): the growth inhibition was 17% in experiment [1] and 87% (active) in experiment [4]. Also, the inhibition in experiment [2] is 32%; in experiment [3], -1%. In addition, the result in experiment [5], in experiment [6], in experiment [7] and in experiment [8] was inactive.
Consider `Cc1cc(N[C@@H](Cc2ccccc2)C(=O)NCc2cccs2)nc(NCC2CCCCC2)n1`, for which the growth inhibition in experiment [1] is 92% (active); in experiment [4], 100% (active). The figures for the inhibition in experiment [2] and in experiment [3] were -5% and 0%, respectively. The result in experiment [5], in experiment [6], in experiment [7] and in experiment [8] was inactive.
In the case of `CNc1ccc(CNCc2cccc(-c3ccc(-c4nc5ccccc5[nH]4)s3)c2)cc1`, the values for the growth inhibition in experiment [1] and in experiment [4] were 77% (active) and 100% (active), respectively. For the same molecule, the figures for the inhibition in experiment [2] and in experiment [3] were 15% and -3%, respectively. Further, the result in experiment [5], in experiment [6], in experiment [7] and in experiment [8] was inactive.
On to `COc1ccc(N2CCN(c3nc(Nc4ccc(NC(C)=O)cc4)nc(N4CCCC4)n3)CC2)cc1`, for which the growth inhibition in experiment [1] is 38%; in experiment [4], 91% (active). Besides, the values for the inhibition in experiment [2] and in experiment [3] were -7% and -2%, respectively. For the same molecule, the result in experiment [5], in experiment [6], in experiment [7] and in experiment [8] was inactive.
In the case of `NCCCNc1ccnc2cc(Cl)ccc12`, the figures for the growth inhibition in experiment [1] and in experiment [4] were 25% and 101% (active), respectively. The results for the inhibition in experiment [2] and in experiment [3] were 14% and 0%, respectively. The result in experiment [5], in experiment [6], in experiment [7] and in experiment [8] was inactive.
On to `COc1ccc(-c2ccc(NC(=O)c3ccc(C#N)cc3)cc2)cc1CN(C)CCO`, for which the growth inhibition in experiment [1] was 44%; in experiment [4], 99% (active). The inhibition is 41% in experiment [2] and 9% in experiment [3]. In addition, the outcome in experiment [5], in experiment [6], in experiment [7] and in experiment [8] was inactive.
Regarding `O=C(Nc1ccc(C(F)(F)F)cc1)c1cc(Br)cnc1NCCCn1ccnc1`, the values for the growth inhibition in experiment [1] and in experiment [4] were 98% (active) and 99% (active), respectively. The inhibition was 32% in experiment [2] and 2% in experiment [3]. For the same molecule, the result in experiment [5], in experiment [6], in experiment [7] and in experiment [8] was inactive.
As to `Cc1cccc(C(=O)NCCCN2CCC(NC(=O)/C=C/c3ccc(Cl)c(Cl)c3)CC2)c1`, the growth inhibition in experiment [1] is 23%; in experiment [4] it was 98% (active). Moreover, the values for the inhibition in experiment [2] and in experiment [3] were 39% and 1%, respectively. For the same molecule, the outcome in experiment [5], in experiment [6], in experiment [7] and in experiment [8] was inactive.
In the case of `Cc1ccc(C(=O)Cn2nc(-c3ccc(C)c(S(=O)(=O)N4CCCC4)c3)ccc2=O)cc1`, the growth inhibition is 70% (active) in experiment [1] and 94% (active) in experiment [4]. Moreover, the inhibition is -1% in experiment [2] and -3% in experiment [3]. Besides, the result in experiment [5], in experiment [6], in experiment [7] and in experiment [8] was inactive.
In the case of `CN1CCC(N2CCN(Cc3cccc(-c4cccc(-c5nc6ccccc6[nH]5)c4)c3)CC2)CC1`, the growth inhibition in experiment [1] and in experiment [4] was 100% (active) throughout. Also, the figures for the inhibition in experiment [2] and in experiment [3] were 19% and -1%, respectively. Moreover, the outcome in experiment [5], in experiment [6], in experiment [7] and in experiment [8] was inactive.
In the case of `O=C(/C=C/c1ccc(Cl)c(Cl)c1)NCCCCCN1CCC(C(=O)Nc2ccc(F)c(Cl)c2)CC1`, the growth inhibition in experiment [1] is -3%; in experiment [4], 100% (active). The inhibition in experiment [2] is 25%; in experiment [3], 2%. Also, the result in experiment [5], in experiment [6], in experiment [7] and in experiment [8] was inactive.
